Laboratory results published in the supplement of paper PMC10849652.
Of roughly 8,800 targets only a part is listed; those with a hit were picked by preference. About 0.5% of all pairs of compound and target were hits.

Key:
Experiment in all cases: log2 fold change, soluble protein after heating vs DMSO (PISA); higher = thermal stabilisation; K562 lysate, 10 uM; active = over 0.2 and 3.5 SD of the protein, either way, in both replicates (recomputed)
ibrutinib = compound: C=CC(=O)N1CCC[C@@H](n2nc(-c3ccc(Oc4ccccc4)cc3)c3c(N)ncnc32)C1 [ibrutinib]
Summary of the method: (§1)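 Soluble protein was defined as the supernatant remaining after 21,000xg for 90 min, following pooling of heated aliquots and adjustment to 0.5% NP-40 at 4°C. Before that, crude K562 extract at 1 mg/mL protein in PBS pH 7.4 with 1 mM MgCl2 was treated with 10 μM compound for 30 min and heated for 3 min across 48°C-58°C. Quantification used TMTpro 16plex LC-MS/MS with channel sums equalised, and values are log-two fold changes in thermal stability relative to solvent controls from duplicates.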

[1] = compound: CC(=O)c1cnc2ccc(-c3cc(Cl)c(O)c(Cl)c3)nc2c1N[C@H]1CC[C@H](CN(C)C)CC1
Summary of the method: as §1

ralimetinib = compound: CC(C)(C)Cn1c(N)nc2ccc(-c3[nH]c(C(C)(C)C)nc3-c3ccc(F)cc3)nc21 [ralimetinib]
Summary of the method: as §1

[2] = compound: CC(C)(O)CC(=O)NCCn1ccc2ncnc(Nc3ccc(Oc4cccc(C(F)(F)F)c4)c(Cl)c3)c21
Summary of the method: as §1

[3] = compound: CC(C)C1=C2N=C(C=C(N2N=C1)NCC3=CC=CC=C3)NCCCCCCN
Summary of the method: as §1

[4] = compound: CC1=C(C(CC(=O)N1)C2=CC=C(C=C2)C(F)(F)F)C(=O)NC3=C(C=C4C(=C3)C=NN4)F
Summary of the method: as §1

[5] = compound: CC1=C(C2=C(C=C1)C(=O)C3=CC=CC=C3N2CCCN)C
Summary of the method: as §1

[6] = compound: CC1=C(C=C(C=C1)NC(=O)C2=CC(=CC=C2)C(C)(C)C#N)NC3=CC4=C(C=C3)N=CN(C4=O)C
Summary of the method: as §1

[7] = compound: CC1=C(C=C(C=C1)NC(=O)C2=CC(=CC=C2)N(C)C)NC(=O)C3=CC=C(C=C3)O
Summary of the method: as §1

[8] = compound: CC1=CC=C(C=C1)SC2=C3C=C(SC3=CN=C2)C(=O)N
Summary of the method: as §1

vemurafenib = compound: CCCS(=O)(=O)Nc1ccc(F)c(C(=O)c2c[nH]c3ncc(-c4ccc(Cl)cc4)cc23)c1F [vemurafenib]
Summary of the method: as §1

[9] = compound: CCCS(=O)(=O)Nc1ccc(F)c(C(=O)c2c[nH]c3ncc(Cl)cc23)c1F
Summary of the method: as §1

barasertib = compound: CCN(CCCOc1ccc2c(Nc3cc(CC(=O)Nc4cccc(F)c4)[nH]n3)ncnc2c1)CCOP(=O)(O)O [barasertib]
Summary of the method: as §1

[10] = compound: CC[C@@H]1C(=O)N(C)c2cnc(Nc3ccc(C(=O)NC4CCN(C)CC4)cc3OC)nc2N1C1CCCC1
Summary of the method: as §1

volasertib = compound: CC[C@@H]1C(=O)N(C)c2cnc(Nc3ccc(C(=O)N[C@H]4CC[C@H](N5CCN(CC6CC6)CC5)CC4)cc3OC)nc2N1C(C)C [volasertib]
Summary of the method: as §1

[11] = compound: CCn1c(C(=O)N(C2CC2)C2CC2)cc2c3c(ncn3C)c(Nc3cc(C)n(C)n3)nc21
Summary of the method: as §1

[12] = compound: CCn1cc(-c2ccnc3[nH]c(-c4cccc(CN(C)C)c4)cc23)c(-c2ccc(NC(=O)N(C)C)cc2)n1
Summary of the method: as §1

[13] = compound: CN1CCC(CNc2ccc3ncc(-c4cccc(OC(F)(F)F)c4)n3n2)CC1
Summary of the method: as §1

saracatinib = compound: CN1CCN(CCOc2cc(OC3CCOCC3)c3c(Nc4c(Cl)ccc5c4OCO5)ncnc3c2)CC1 [saracatinib]
Summary of the method: as §1

sotrastaurin = compound: CN1CCN(c2nc(C3=C(c4c[nH]c5ccccc45)C(=O)NC3=O)c3ccccc3n2)CC1 [sotrastaurin]
Summary of the method: as §1

Measured: log2 fold change

HERC2 (UniProt O95714)
inactive: ibrutinib 0.001 | [1] 0.053 | ralimetinib 0.002 | [2] 0.02 | [3] 0.082 | [4] 0.028 | [5] -0.063 | [6] 0.021 | [7] 0.041 | [8] 0.015 | vemurafenib 0.034 | [9] 0.004 | barasertib 0.038 | [10] -0.038 | volasertib -0.01 | [11] 0.039 | [12] 0.032 | [13] -0.021 | saracatinib 0.037 | sotrastaurin 0.047

ILK (UniProt Q13418)
inactive: ibrutinib 0.017 | [1] 0.006 | ralimetinib 0 | [2] -0.022 | [3] -0.007 | [4] 0.013 | [5] -0.02 | [6] 0.049 | [7] -0.001 | [8] 0.057 | vemurafenib 0.029 | [9] -0.024 | barasertib 0.059 | [10] -0.03 | volasertib -0.072 | [11] 0.016 | [12] -0.034 | [13] -0.019 | saracatinib 0.011 | sotrastaurin -0.002

GOLGA1 (UniProt Q92805)
inactive: ibrutinib 0.128 | [1] 0.008 | ralimetinib -0.024 | [2] -0.018 | [3] -0.019 | [4] 0.081 | [5] 0.027 | [6] -0.023 | [7] 0.019 | [8] 0.034 | vemurafenib 0.081 | [9] 0.086 | barasertib 0 | [10] 0.007 | volasertib 0.121 | [11] -0.061 | [12] -0.019 | [13] -0.04 | saracatinib -0.031 | sotrastaurin 0.071

GMIP (UniProt Q9P107)
UniProt Q9P107, sequence (Q9P107 whole entry, looked up): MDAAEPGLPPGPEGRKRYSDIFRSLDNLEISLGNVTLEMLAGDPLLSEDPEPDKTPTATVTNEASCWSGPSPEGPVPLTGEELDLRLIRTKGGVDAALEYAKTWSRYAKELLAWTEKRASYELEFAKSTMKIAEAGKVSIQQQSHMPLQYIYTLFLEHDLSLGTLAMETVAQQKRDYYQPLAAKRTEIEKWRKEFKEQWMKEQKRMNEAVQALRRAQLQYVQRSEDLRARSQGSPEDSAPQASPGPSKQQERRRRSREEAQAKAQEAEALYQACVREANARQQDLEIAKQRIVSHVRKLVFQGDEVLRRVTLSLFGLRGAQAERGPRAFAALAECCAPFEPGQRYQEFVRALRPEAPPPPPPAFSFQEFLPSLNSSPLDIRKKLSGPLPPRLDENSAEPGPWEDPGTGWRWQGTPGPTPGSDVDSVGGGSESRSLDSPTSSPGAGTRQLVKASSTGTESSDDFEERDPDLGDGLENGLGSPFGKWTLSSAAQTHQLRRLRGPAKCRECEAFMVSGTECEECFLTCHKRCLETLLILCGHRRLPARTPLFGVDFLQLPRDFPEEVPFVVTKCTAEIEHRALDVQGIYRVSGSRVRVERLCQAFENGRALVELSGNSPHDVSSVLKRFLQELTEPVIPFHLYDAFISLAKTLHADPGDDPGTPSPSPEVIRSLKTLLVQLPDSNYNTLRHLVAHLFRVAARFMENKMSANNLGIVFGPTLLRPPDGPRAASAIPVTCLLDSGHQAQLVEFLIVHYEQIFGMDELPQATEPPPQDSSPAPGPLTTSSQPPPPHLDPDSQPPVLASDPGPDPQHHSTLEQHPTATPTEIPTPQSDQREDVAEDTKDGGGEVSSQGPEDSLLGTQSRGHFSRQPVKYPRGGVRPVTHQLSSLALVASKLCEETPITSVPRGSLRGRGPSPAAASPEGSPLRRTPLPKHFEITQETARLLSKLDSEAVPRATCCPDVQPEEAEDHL
inactive: ibrutinib 0.182 | [1] 0.027 | ralimetinib 0.023 | [2] -0.11 | [3] -0.017 | [4] 0.029 | [5] 0.03 | [6] 0.019 | [7] -0.068 | [8] 0.045 | vemurafenib 0.041 | [9] 0.048 | barasertib -0.024 | [10] -0.01 | volasertib 0 | [11] -0.005 | [12] -0.027 | [13] -0.004 | saracatinib 0.007 | sotrastaurin 0.034

HMGN5 (UniProt P82970)
inactive: ibrutinib -0.035 | [1] -0.012 | ralimetinib -0.064 | [2] -0.021 | [3] 0.006 | [4] -0.004 | [5] -0.035 | [6] -0.011 | [7] 0.036 | [8] -0.056 | vemurafenib -0.007 | [9] -0.011 | barasertib -0.044 | [10] 0.016 | volasertib 0.013 | [11] -0.044 | [13] -0.164 | saracatinib -0.027 | sotrastaurin -0.029
active: [12] 0.3

KHDRBS1 (UniProt Q07666)
UniProt Q07666, sequence (Q07666 whole entry, looked up): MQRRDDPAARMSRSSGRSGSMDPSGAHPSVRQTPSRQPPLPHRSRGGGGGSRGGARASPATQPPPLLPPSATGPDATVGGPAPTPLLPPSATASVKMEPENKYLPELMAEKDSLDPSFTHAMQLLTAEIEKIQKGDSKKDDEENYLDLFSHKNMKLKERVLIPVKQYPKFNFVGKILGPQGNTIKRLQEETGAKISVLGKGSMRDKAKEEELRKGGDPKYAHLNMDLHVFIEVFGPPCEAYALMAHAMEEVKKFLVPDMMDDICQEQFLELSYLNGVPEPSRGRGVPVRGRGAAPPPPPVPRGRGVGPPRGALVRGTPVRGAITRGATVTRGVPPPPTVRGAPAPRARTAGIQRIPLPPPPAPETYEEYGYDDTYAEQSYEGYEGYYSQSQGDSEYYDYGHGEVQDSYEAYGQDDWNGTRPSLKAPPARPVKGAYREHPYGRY
active: [1] -0.517
inactive: ibrutinib 0.023 | ralimetinib -0.021 | [2] -0.009 | [3] 0.016 | [4] 0.023 | [5] 0.007 | [6] -0.026 | [7] 0 | [8] 0.044 | vemurafenib -0.025 | [9] 0.004 | barasertib 0.034 | [10] -0.024 | volasertib -0.024 | [11] -0.002 | [12] 0.083 | [13] -0.048 | saracatinib -0.004 | sotrastaurin -0.008

H4C1 (UniProt P62805)
inactive: ibrutinib 0.055 | [1] -0.008 | ralimetinib -0.078 | [2] -0.037 | [3] -0.046 | [4] 0.075 | [5] -0.082 | [6] 0.011 | [7] -0.022 | [8] 0.008 | vemurafenib -0.013 | [9] 0.087 | barasertib 0.079 | [10] -0.055 | volasertib 0.027 | [11] 0.079 | [12] 0.268 | [13] -0.01 | saracatinib -0.094 | sotrastaurin -0.059

HECTD3 (UniProt Q5T447)
inactive: ibrutinib 0.054 | [1] 0.019 | ralimetinib 0.037 | [2] -0.027 | [3] -0.022 | [4] -0.043 | [5] 0.022 | [6] -0.014 | [7] 0.002 | [8] 0.011 | vemurafenib -0.046 | [9] 0.007 | barasertib -0.039 | [10] -0.022 | volasertib -0.024 | [11] 0.018 | [12] -0.004 | [13] -0.027 | saracatinib 0.032 | sotrastaurin 0.027

HSPA14 (UniProt Q0VDF9)
UniProt Q0VDF9, sequence (Q0VDF9 whole entry, looked up): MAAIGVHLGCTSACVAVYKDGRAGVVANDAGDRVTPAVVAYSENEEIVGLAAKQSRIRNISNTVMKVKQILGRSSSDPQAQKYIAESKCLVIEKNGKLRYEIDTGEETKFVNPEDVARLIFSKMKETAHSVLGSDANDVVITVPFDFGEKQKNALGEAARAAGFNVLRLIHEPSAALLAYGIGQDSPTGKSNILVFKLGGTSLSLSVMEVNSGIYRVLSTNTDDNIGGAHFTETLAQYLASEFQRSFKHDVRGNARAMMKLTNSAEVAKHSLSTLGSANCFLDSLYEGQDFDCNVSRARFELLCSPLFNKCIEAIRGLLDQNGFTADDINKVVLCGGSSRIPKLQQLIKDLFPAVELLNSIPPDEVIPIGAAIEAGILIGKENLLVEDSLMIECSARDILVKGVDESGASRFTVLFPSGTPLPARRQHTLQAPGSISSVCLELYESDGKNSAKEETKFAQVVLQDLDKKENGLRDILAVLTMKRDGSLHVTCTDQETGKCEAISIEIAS
inactive: ibrutinib 0.004 | [1] -0.008 | ralimetinib 0.009 | [2] -0.013 | [3] -0.032 | [4] -0.02 | [5] -0.009 | [6] -0.012 | [7] 0.033 | [8] 0.004 | vemurafenib 0.023 | [9] 0.011 | barasertib 0.001 | [10] -0.026 | volasertib -0.043 | [11] 0.013 | [12] 0.04 | [13] -0.021 | saracatinib 0.002 | sotrastaurin 0.039

HSPB1 (UniProt P04792)
UniProt P04792, sequence (P04792 whole entry, looked up): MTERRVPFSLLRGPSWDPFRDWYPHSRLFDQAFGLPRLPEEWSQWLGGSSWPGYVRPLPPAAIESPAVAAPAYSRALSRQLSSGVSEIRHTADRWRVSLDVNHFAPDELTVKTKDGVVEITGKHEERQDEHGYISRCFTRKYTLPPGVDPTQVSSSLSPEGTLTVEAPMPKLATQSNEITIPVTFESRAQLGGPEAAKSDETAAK
inactive: ibrutinib -0.015 | [1] -0.008 | ralimetinib 0.022 | [2] -0.016 | [3] 0.012 | [4] 0 | [5] 0.016 | [6] -0.117 | [7] 0.006 | [8] 0.003 | vemurafenib -0.001 | [9] -0.003 | barasertib 0.019 | [10] 0.008 | volasertib -0.02 | [11] 0.01 | [12] 0.005 | [13] -0.042 | saracatinib 0.024 | sotrastaurin 0.005

IMPACT (UniProt Q9P2X3)
UniProt Q9P2X3, sequence (Q9P2X3 whole entry, looked up): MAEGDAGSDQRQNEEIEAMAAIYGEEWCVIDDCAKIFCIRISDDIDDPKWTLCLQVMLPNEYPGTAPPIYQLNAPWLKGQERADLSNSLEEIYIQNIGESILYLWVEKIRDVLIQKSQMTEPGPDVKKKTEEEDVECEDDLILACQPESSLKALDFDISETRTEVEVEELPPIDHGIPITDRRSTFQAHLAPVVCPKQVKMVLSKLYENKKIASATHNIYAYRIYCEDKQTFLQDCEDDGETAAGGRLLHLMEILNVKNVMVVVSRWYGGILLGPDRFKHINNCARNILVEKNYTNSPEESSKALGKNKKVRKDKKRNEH
inactive: ibrutinib -0.19 | [1] -0.075 | ralimetinib 0.061 | [2] 0.001 | [3] -0.065 | [4] 0.289 | [5] 0.034 | [6] 0.146 | [7] 0.14 | [8] -0.052 | vemurafenib 0.158 | [9] -0.117 | barasertib -0.014 | [10] -0.095 | volasertib 0.053 | [11] 0.133 | [12] 0.003 | [13] -0.122 | saracatinib 0.001 | sotrastaurin 0.058

GRK6 isoform 2 (UniProt P43250)
active: [13] 0.614
inactive: ibrutinib 0.083 | [1] 0.04 | ralimetinib -0.073 | [2] -0.068 | [3] -0.036 | [4] 0.021 | [5] -0.092 | [6] 0.048 | [7] -0.049 | [8] -0.005 | vemurafenib 0.102 | [9] 0.046 | barasertib 0.042 | [10] 0.11 | volasertib 0.006 | [11] -0.032 | [12] -0.136 | saracatinib -0.056 | sotrastaurin -0.001

GON4L (UniProt Q3T8J9)
UniProt Q3T8J9, sequence (Q3T8J9 whole entry, looked up): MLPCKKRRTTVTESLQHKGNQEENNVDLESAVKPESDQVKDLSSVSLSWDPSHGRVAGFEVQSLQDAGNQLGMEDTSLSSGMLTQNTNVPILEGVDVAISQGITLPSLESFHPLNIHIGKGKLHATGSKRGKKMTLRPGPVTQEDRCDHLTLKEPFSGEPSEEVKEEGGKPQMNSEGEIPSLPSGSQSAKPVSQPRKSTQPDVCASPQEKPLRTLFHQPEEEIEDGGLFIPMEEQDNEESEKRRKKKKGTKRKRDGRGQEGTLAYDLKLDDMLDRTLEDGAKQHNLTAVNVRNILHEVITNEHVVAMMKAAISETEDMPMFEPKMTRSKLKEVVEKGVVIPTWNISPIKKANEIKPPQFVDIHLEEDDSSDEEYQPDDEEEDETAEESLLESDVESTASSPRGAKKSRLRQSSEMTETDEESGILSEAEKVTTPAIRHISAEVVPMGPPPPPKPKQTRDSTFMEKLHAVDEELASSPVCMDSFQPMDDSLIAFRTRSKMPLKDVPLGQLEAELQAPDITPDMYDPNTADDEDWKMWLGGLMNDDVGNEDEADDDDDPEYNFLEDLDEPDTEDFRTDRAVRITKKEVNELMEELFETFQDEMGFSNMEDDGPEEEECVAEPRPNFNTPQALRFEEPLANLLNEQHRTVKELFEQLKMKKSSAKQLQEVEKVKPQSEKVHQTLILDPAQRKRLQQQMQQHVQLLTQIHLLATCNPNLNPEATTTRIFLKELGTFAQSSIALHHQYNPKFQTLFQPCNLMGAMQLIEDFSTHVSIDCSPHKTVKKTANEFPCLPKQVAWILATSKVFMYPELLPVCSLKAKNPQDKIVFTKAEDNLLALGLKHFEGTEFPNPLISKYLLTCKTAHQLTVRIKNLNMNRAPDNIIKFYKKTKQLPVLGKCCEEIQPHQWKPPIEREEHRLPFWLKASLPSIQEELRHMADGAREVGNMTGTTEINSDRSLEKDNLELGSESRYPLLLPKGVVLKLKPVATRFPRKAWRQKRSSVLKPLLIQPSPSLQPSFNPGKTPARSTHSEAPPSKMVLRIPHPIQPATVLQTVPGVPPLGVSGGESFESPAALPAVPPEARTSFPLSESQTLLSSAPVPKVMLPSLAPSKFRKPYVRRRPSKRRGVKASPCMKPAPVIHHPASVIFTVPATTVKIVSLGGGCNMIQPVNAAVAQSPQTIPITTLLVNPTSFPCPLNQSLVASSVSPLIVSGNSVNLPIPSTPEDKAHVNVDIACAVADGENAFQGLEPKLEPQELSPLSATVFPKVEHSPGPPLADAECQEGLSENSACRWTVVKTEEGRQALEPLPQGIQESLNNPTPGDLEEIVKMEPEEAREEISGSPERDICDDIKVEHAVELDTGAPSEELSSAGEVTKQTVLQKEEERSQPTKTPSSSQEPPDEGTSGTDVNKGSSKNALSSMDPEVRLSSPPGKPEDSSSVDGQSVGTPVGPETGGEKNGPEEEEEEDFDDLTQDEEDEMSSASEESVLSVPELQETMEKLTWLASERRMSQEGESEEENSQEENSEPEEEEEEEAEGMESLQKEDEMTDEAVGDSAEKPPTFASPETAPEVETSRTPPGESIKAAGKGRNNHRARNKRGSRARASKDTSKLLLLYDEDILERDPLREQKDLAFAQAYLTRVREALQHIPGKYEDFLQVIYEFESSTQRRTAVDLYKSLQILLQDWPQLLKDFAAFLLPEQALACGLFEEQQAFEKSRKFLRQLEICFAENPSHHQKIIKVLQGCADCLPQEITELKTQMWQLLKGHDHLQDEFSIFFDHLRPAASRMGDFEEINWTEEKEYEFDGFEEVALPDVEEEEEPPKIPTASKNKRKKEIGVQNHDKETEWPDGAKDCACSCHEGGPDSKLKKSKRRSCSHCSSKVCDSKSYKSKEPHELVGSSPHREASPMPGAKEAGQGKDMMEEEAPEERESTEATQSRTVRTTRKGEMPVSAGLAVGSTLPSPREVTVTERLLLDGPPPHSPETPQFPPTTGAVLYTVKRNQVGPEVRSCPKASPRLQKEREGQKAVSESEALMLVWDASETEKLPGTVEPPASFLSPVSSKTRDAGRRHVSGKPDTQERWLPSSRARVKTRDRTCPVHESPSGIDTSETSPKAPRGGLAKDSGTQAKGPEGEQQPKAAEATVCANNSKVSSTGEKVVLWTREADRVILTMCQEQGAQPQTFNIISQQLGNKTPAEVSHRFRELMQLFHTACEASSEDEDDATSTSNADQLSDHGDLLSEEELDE
inactive: ibrutinib 0.026 | [1] 0.022 | ralimetinib 0.029 | [2] -0.042 | [3] -0.04 | [4] -0.02 | [5] -0.017 | [6] 0.01 | [7] 0.002 | [8] -0.044 | vemurafenib 0 | [9] 0.054 | barasertib 0.097 | [10] -0.064 | volasertib -0.018 | [11] 0.02 | [12] -0.104 | [13] -0.027 | saracatinib -0.019 | sotrastaurin 0.016

HK2 (UniProt P52789)
inactive: ibrutinib 0.021 | [1] -0.005 | ralimetinib 0.019 | [2] 0.006 | [3] -0.029 | [4] -0.007 | [5] 0.006 | [6] 0.008 | [7] 0.002 | [8] 0.011 | vemurafenib 0.046 | [9] 0.006 | barasertib 0.009 | [10] -0.044 | volasertib -0.049 | [11] 0.023 | [12] -0.015 | [13] -0.075 | saracatinib -0.009 | sotrastaurin 0.001

GTF2A1 (UniProt P52655)
UniProt P52655, sequence (P52655 whole entry, looked up): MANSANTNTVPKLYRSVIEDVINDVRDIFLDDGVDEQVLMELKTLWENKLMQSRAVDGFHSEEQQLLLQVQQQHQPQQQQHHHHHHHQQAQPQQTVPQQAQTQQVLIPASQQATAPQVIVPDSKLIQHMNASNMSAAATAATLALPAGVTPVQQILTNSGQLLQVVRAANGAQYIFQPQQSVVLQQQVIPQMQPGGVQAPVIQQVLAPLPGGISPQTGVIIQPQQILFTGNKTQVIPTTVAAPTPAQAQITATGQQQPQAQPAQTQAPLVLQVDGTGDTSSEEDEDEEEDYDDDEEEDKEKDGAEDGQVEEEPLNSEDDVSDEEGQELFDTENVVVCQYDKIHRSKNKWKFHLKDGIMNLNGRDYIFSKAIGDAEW
inactive: ibrutinib -0.009 | [1] -0.046 | ralimetinib 0.015 | [2] -0.016 | [3] -0.036 | [4] -0.069 | [5] -0.021 | [6] -0.013 | [7] 0.008 | [8] -0.014 | vemurafenib -0.028 | [9] 0.01 | barasertib 0.018 | [10] 0.042 | volasertib 0.035 | [11] 0.015 | [12] 0.033 | [13] -0.042 | saracatinib -0.004 | sotrastaurin 0.024

GTF3C3 (UniProt Q9Y5Q9)
inactive: ibrutinib 0.033 | [1] -0.001 | ralimetinib 0.027 | [2] -0.005 | [3] 0.02 | [4] -0.003 | [5] -0.112 | [6] 0.014 | [7] 0.047 | [8] -0.007 | vemurafenib 0.062 | [9] 0.06 | barasertib 0.01 | [10] -0.088 | volasertib -0.014 | [11] 0.003 | [12] -0.158 | [13] 0.005 | saracatinib 0.049 | sotrastaurin -0.013
